# Assay results taken from PubChem BioAssay AID1259343 (VanderVen Lab, College of Veterinary Medicine, Cornell …, 2017).
# Screen size: about 6,200 compounds; about 2,900 (47%) were called active. No stated cut-off is given here; in the data, active means inhibition above about 50%; inactive means the rest. So high a share suggests a set chosen from earlier hits. The list shows a part of the results.
# Test: Mycobacterium tuberculosis growth inhibition, primary screen (AID 1259343)
# Settings: inhibition: at 10 µM, active compounds read high; outcome: 10 uM
row,Compound,inhibition
1,CC(CCC(=O)O)[C@H]1CCC2C3CC[C@@H]4C[C@H](O)CC[C@]4(C)C3C=C[C@@]21C (some centres not stated),34.3% (inactive)
2,CCCS(=O)(=O)Oc1ccc([N+](=O)[O-])cc1-c1nc2ccccc2o1,99.4% (active)
3,O=C(Nc1ccc(Br)cc1)c1cc(Br)cc(Br)c1O,101% (active)
4,O=S(=O)(Nc1ccc(Cl)cc1F)c1ccc(Cl)s1,-6.72% (inactive)
5,O=[N+]([O-])c1ccc(Sc2nnnn2-c2ccccc2)c([N+](=O)[O-])c1,89.6% (active)
6,Cc1ccc(OCCCCNC(=O)c2ccc(Br)o2)cc1,92.2% (active)
7,O=C(C1CCC1)N1CCC(CCc2ccc(-c3ccccc3)cc2)CC1,44.8% (inactive)
8,CC[n+]1c(-c2ccccc2)c2cc(N)ccc2c2ccc(N)cc21,99.5% (active)
9,Cn1ncc2c(N3CCN(CC(=O)Nc4ccc(Cl)cc4F)CC3)ncnc21,88.8% (active)
10,O=C1[C@H]2C(c3ccccc3)=NN(c3ccccc3)[C@H]2C(=O)N1c1ccccc1,73% (active)
11,CCCc1nnc(SCc2ccc(OCCC(C)C)cc2)n1N,37.1% (inactive)
12,COC(=O)Cc1ccc(C(=O)CCl)s1,92.5% (active)
13,Cc1cc(NC(=O)CNC(c2ccccn2)C(C)C)ccc1Cl (configuration not stated),79.4% (active)
14,COc1ccccc1CC(=O)NC1CCSc2ccccc21 (configuration not stated),-22.7% (inactive)
15,O=[N+]([O-])c1ccc(N2CCNCC2)cc1NC1C2CC3CC(C2)CC1C3 (configuration not stated),83.1% (active)
16,CN(C)S(=O)(=O)Oc1ccc(C(=O)c2ccccc2)cc1,51.1% (active)
17,c1csc(-c2noc(CN3CCc4sccc4C3)n2)c1,46.9% (inactive)
18,O=C(CC1CCCCC1)NCc1ccn(-c2ccccc2F)n1,25.1% (inactive)
19,Cc1c(C(=O)NCc2ccc(C(F)(F)F)cc2)sc(=O)n1Cc1ccc(F)cc1,20.5% (inactive)
20,CCCCOc1ccc(C(=O)Nc2cc(C)nn2-c2nc(C)c(C)c(=O)[nH]2)cc1,16.8% (inactive)
21,O=C(CCCCl)Nc1nc(-c2ccc(F)cc2)cs1,12.9% (inactive)
22,CCCCNC(=O)c1cc2sc3ccccc3c2s1,101% (active)
23,CSc1ccc(NC(=O)c2cn[nH]n2)cc1Cl,95.5% (active)
24,CCCCCCCCN1C(=O)CC(=O)NC1=S,27.6% (inactive)
25,N#Cc1cccc(NCc2c(F)cccc2Cl)c1,30.2% (inactive)
26,O=C1c2ccccc2NC2(CCCC2)N1CC(F)(F)F,85.2% (active)

row,Compound,inhibition
1,COc1cccc(OC)c1OCCCOc1ccc(Cl)cc1Cl,89.4% (active)
2,Cc1cc(Cl)ccc1OCC(O)CN1CCN(c2ccccc2)CC1 (configuration not stated),51.6% (active)
3,CC(=O)c1ccc(OCC(=O)NC(C)c2ccc(CC(C)C)cc2)cc1 (configuration not stated),46.8% (inactive)
4,COc1ccc(-c2noc(CSc3nnc(-c4ccc5c(c4)OCO5)o3)n2)cc1OC,78.9% (active)
5,O=C(c1ccc(Cl)cc1)c1c(O)cc(-c2ccc(Cl)cc2)oc1=O,84% (active)
6,OC[C@@H](O)CN(CCC(F)(F)F)c1nc(-c2ccccn2)nc2c1CCC2,-1.45% (inactive)
7,CN=c1scc(-c2c(-c3ccccc3)n(C)c3ccccc23)n1C,25.1% (inactive)
8,CC1CCc2c(sc3nc(C(C)C)nc(N4CCN(C(=O)Nc5c(Cl)cccc5Cl)CC4)c23)C1 (configuration not stated),10.7% (inactive)
9,Oc1ccc(C=NNc2ncnc3scc(-c4ccccc4)c23)c(O)c1,12.7% (inactive)
10,Cc1ccc(CN2CCC(C(=O)Nc3ccc(Oc4cccnc4)cc3)CC2)o1,61.8% (active)
11,Clc1cccc(Cl)c1OCCOc1cccc2cccnc12,94.7% (active)
12,CCOc1cccc(OCCCOc2ccc([N+](=O)[O-])cc2)c1,86% (active)
13,Cc1ccccc1OCC(=O)N1CCOC(COCc2ccccc2F)C1 (configuration not stated),72.4% (active)
14,Cc1csc2nc(O)c(C(=O)NCCc3ccccc3)c(=O)n12,82.8% (active)
15,CNC(=O)COc1ccc(-c2cccc(-n3cccn3)c2)cc1,54.7% (active)
16,O=C1COc2ccc(C(=O)C=Cc3ccc4ccccc4c3)cc2N1,62.3% (active)
17,CC(C)COc1ccc(NC(=O)C2CC2c2cnn(C)c2)cc1Cl (configuration not stated),-6.2% (inactive)
18,CCCCCc1nnc(NC(=O)Cc2ccccc2)s1,89.6% (active)
19,COC(=O)c1c(NC(=O)c2ccccc2Br)sc(C)c1C,88.2% (active)
20,CCOc1ccc(OCCOc2ccccc2)cc1,92.8% (active)
21,O=[N+]([O-])c1ccc(C=Nn2cnn(Cc3ccccc3Cl)c2=S)o1,43.5% (inactive)
22,O=c1c(C2OCC3(CO2)CC2C=CC3C2)coc2ccccc12 (configuration not stated),35.6% (inactive)
23,COc1ccc2oc(=O)cc(-c3cc4cc(Br)ccc4o3)c2c1,-2.37% (inactive)
24,Cc1ccc(CN(C)C(=O)c2cc(C(C)C)[nH]n2)o1,69.9% (active)
25,Clc1ccc2nc(NN=Cc3ccccn3)nc(-c3ccccc3)c2c1,92.1% (active)
26,CC(=NNc1ccc(C(F)(F)F)cn1)c1ccc2c(c1)Nc1ccccc1S2,-55.5% (inactive)

row,Compound,inhibition
1,C=CCN=c1scc(-c2ccc(OC(F)F)cc2)n1N=Cc1ccc2c(c1)OCO2,-11.8% (inactive)
2,Cc1cc(C=NNC(N)=S)c(C)n1CC(F)(F)F,4.28% (inactive)
3,O=C(CSc1ncnc2c1nnn2-c1ccc(F)cc1)OCc1ccccc1,2.43% (inactive)
4,Cc1ccn2c(=O)nc(SCc3cccc(C(F)(F)F)c3)nc2c1,2.92% (inactive)
5,Cc1cccc(C(=O)Nc2cc(-c3cccs3)nn2-c2nc(C)cc(=O)[nH]2)c1,0.07% (inactive)
6,O=C(Nc1cccc(-c2cccc(Cl)c2)c1)C1CCN(C(=O)c2cccnc2)CC1,inactive
7,Cc1ncc(COc2ccc(-c3ccc(C#N)cc3)cc2)s1,43.5% (inactive)
8,Cc1nn2c(=O)[nH]c(SCc3cccnc3)nc2c1-c1ccccc1,33.2% (inactive)
9,CC(C)c1cc(-n2ccnc2)n2ncc(-c3ccccc3)c2n1,inactive
10,Cc1cccc(N2CCC(=NC(N)=S)N2)c1,33.7% (inactive)
11,COC(=O)CCCCCNC(=O)c1cc([N+](=O)[O-])cc([N+](=O)[O-])c1,93.7% (active)
12,CC(C)(C)c1ccc(C2=NC(=Cc3ccc4c(c3)OCO4)C(=O)O2)cc1,-19.9% (inactive)
13,Cc1c(CN(C)Cc2nc(Cc3cccc(C(F)(F)F)c3)no2)[nH]c2ccccc12,66.5% (active)
14,CCOC(=O)C1(CCOc2ccccc2)CCN(Cc2cccc(-n3cccn3)c2)CC1,31.7% (inactive)
15,O=C(Nc1nccs1)c1ccc(COc2ccc(F)cc2)o1,29.5% (inactive)
16,c1cc2c(c(-c3cccc4[nH]ccc34)c1)CCNC2,73.2% (active)
17,Cc1ccc(-c2n[nH]c(=S)n2N=Cc2ccccc2)cc1,55.7% (active)
18,Cc1cc(NC(=O)C(C)Nc2ccc(Br)c(C)c2)on1 (configuration not stated),14% (inactive)
19,Cc1nc(CCNC(=O)c2cc(COc3ccc4c(c3)CCCC4)on2)sc1C,67.7% (active)
20,O=c1c2c3c(sc2ncn1Cc1cccc2ccccc12)CCCC3,21.4% (inactive)
21,COC(=O)c1cccc(OC(=O)c2cc3c(s2)CCCC3)c1,22% (inactive)
22,CN(C)C(=O)On1nnc2ccccc21,26.9% (inactive)
23,O=C(C1CCC1)N1CCC(Cc2ccc(C(F)(F)F)cc2)CC1,83.6% (active)
24,C=C(C#N)C(O)c1ccc(-c2ccccc2)cc1 (configuration not stated),27.8% (inactive)
25,O=C(CCl)N1N=C(c2cccs2)CC1c1ccco1 (configuration not stated),101% (active)
26,CC(C)Cc1nnc(C(C)Sc2nc3ncc(Cl)cc3[nH]2)o1 (configuration not stated),-8.41% (inactive)

row,Compound,inhibition
1,Cc1cc(C=C2Sc3ccccc3N2C)cc(C)[n+]1-c1ccccc1,41.1% (inactive)
2,O=C(Nc1ccccc1OCCCc1ccccc1)C1CCOC1 (configuration not stated),83% (active)
3,Cc1cc(NC(=O)COc2ccc(Cl)cc2Cl)n(-c2nc(C)c(C)c(=O)[nH]2)n1,-28.7% (inactive)
4,CN(C1CCCCC1)S(=O)(=O)N1CCCC(c2nc(-c3cccc(F)c3)no2)C1 (configuration not stated),33.1% (inactive)
5,NC(=O)c1ccc(CN2CCCc3cc(F)cc(F)c32)cc1,17.5% (inactive)
6,Cc1nc(N2CCCCC2)c2c3c(sc2n1)CC(C)CC3 (configuration not stated),-32.2% (inactive)
7,COc1cccc(-c2cc(CC(=O)NC3CCCC3)no2)c1,19.6% (inactive)
8,OC(C#Cc1ccccc1)C#CC(O)(c1ccccc1)c1ccccc1 (configuration not stated),-2.57% (inactive)
9,O=C(O)Cc1ccc(NC(=O)c2cccc(Br)c2)cc1,89.2% (active)
10,COc1ccc(OCCN(C)S(=O)(=O)c2ccc3c(c2)CCC3)cc1,48% (inactive)
11,NC(c1csc(Nc2nncc3ccccc23)n1)C1CCCCC1 (configuration not stated),97.4% (active)
12,Cc1cc(C)c2c(=O)[nH]c(SCc3nnc(-c4ccc(Cl)cc4)o3)nc2n1,-6.74% (inactive)
13,CCc1cn[nH]c1C1CCN(c2noc(-c3ccccc3)n2)CC1,20.9% (inactive)
14,Fc1ccccc1Cc1noc(CN2CCN(c3nc4ccccc4s3)CC2)n1,60.6% (active)
15,O=C(NS(=O)(=O)c1ccc(Cl)s1)c1sc2cc(Cl)ccc2c1Cl,77.9% (active)
16,Fc1ccc(Oc2cc(N3CCc4ccccc4C3)ncn2)cc1F,34.6% (inactive)
17,c1ccc(-c2nnc(CSc3nnc(-c4ccccc4)o3)o2)cc1,101% (active)
18,O=C(Cc1csc(NC(=O)NC2CCCCC2)n1)Nc1ccc(Oc2ccccc2)cc1,-2.63% (inactive)
19,O=C(CSc1nnc(CCn2ccc(=O)[nH]c2=O)o1)N1CCc2ccccc2C1,4.33% (inactive)
20,c1ccc(NC2CCCN(Cc3ccc4nsnc4c3)C2)cc1 (configuration not stated),65.6% (active)
21,Clc1ccc(N=C2SCCN2C2CCCCC2)cc1,90.5% (active)
22,O=C1c2ccccc2C(=O)N1CCCCNc1ccc(F)cc1F,49.6% (inactive)
23,Clc1cccc(N2CCN(C3CCCN(Cc4ccc5nsnc5c4)C3)CC2)c1 (configuration not stated),75.5% (active)
24,Fc1ccccc1Nc1nc(COc2cccc(Cl)c2)cs1,75.5% (active)
